Bioassay records deposited in PubChem BioAssay by Broad Institute.
U2OS ROS induce = inducers of reactive oxygen species in cancer cells; U2OS ROS induction, H2DCF-DA fluorescence; ROS induction (% of piperlongumine), % at 10 µM; 46,000 compounds, 2% hits; in the data active means ROS induction above about 79%, passing the limit was not always enough
NOMO-1 viab = STK33 inhibitor candidate reducing NOMO-1 cell viability | NOMO-1 AML viability, CellTiter-Glo luminescence, 72 h | inhibition, % (concentration not given with the values) | 37,000 compounds, 7.5% hits | AID 2330; in the data active means inhibition above about 80%
A number is an active result. The sample as a whole holds a higher share of hits than the screen did.

Screening N[C@H]1C[C@@H]1c1ccccc1 returned U2OS ROS induce inactive and NOMO-1 viab inactive.
`COCc1cc(OC(=O)N(C)C)nc2c1c(-c1cccs1)nn2C` gave U2OS ROS induce inactive and NOMO-1 viab inactive.
CC(C)C[C@H]1C(=O)N2CCC[C@H]2[C@]2(O)O[C@](NC(=O)[C@@H]3C=C4c5cccc6[nH]cc(c56)C[C@H]4N(C)C3)(C(C)C)C(=O)N12 was read as U2OS ROS induce 120 and NOMO-1 viab inconclusive.
Screening COc1cc2c(cc1OC)-c1c(OC)c(OC)c(N)c3c1[C@H](C2)N(C)CC3 returned U2OS ROS induce inactive.
CCC(C)[C@H]1C(=O)O[C@H](C(C)C)C(=O)N(C)[C@@H](C(C)C)C(=O)O[C@H](C(C)C)C(=O)N(C)[C@@H](C(C)C)C(=O)O[C@H](C(C)C)C(=O)N1C (stereo not given in full) was read as U2OS ROS induce inactive.
For CC(CCc1ccc(O)cc1)O[C@@H]1O[C@H](CO[C@H]2OC[C@](O)(CO)[C@H]2O)[C@@H](O)[C@H](O)[C@H]1O (stereo not given in full) the results were U2OS ROS induce inactive and NOMO-1 viab inactive.
COc1ccc2[nH]cc(CCN)c2c1 was read as U2OS ROS induce inactive and NOMO-1 viab inactive.
`OCC1OC(n2cnc3cc(Cl)c(Cl)cc32)[C@@H](O)[C@H]1O` (stereo not given in full) gave U2OS ROS induce inactive and NOMO-1 viab inactive.
`CCOC(=O)c1c(C)n(C(C)C)c2ccc(OC(=O)c3ccccc3)cc12` gave U2OS ROS induce inactive and NOMO-1 viab inactive.
Screening CC1OC(n2cnc3c(N)ncnc32)C[C@H]1O (stereo not given in full) returned U2OS ROS induce inactive and NOMO-1 viab inactive.
N#CC(O[C@@H]1O[C@H](CO)[C@@H](O)[C@H](O)[C@H]1O)c1ccccc1 (stereo not given in full) was read as U2OS ROS induce inactive and NOMO-1 viab inactive.
`O=c1c2ccccc2[se]n1-c1ccccc1` gave U2OS ROS induce inactive and NOMO-1 viab 141.
`CC(C)N(C(=O)CCl)c1ccccc1` gave U2OS ROS induce inactive and NOMO-1 viab 111.
`CCC(C)[C@H]1C(=O)O[C@H](C(C)C)C(=O)N(C)[C@@H](C(C)CC)C(=O)O[C@H](C(C)C)C(=O)N(C)[C@@H](C(C)CC)C(=O)O[C@H](C(C)C)C(=O)N1C` (stereo not given in full) gave U2OS ROS induce inactive and NOMO-1 viab 119.
`COc1cc2c3c(c1OC)-c1c(ccc(O)c1O)CC3N(C)CC2` (stereo not given) gave U2OS ROS induce inactive and NOMO-1 viab inactive.
For CN(C)Cc1c[nH]c2ccccc12 the results were U2OS ROS induce inactive and NOMO-1 viab inactive.
CC(C)[C@]12O[C@H]1[C@@H]1O[C@]13[C@]1(O[C@H]1C[C@H]1C4=C(CC[C@@]13C)C(=O)OC4)[C@@H]2O was read as U2OS ROS induce inactive and NOMO-1 viab 114.
Screening CCOC(=O)CN1C(=O)C2(C(C(=O)OCC)=C(N)OC3=C2C(=O)CC(C)(C)C3)c2ccccc21 (stereo not given) returned U2OS ROS induce inactive and NOMO-1 viab inactive.
For Cc1ccc(CN(C)C)c(OC(=O)N(C)C)c1 the results were U2OS ROS induce inactive.
For C[C@@H]1CCC/C=C/[C@H]2C[C@@H](O)C[C@@H]2[C@@H](O)/C=C\C(=O)O1 the results were U2OS ROS induce inactive and NOMO-1 viab 108.
Screening CCNC(=S)N1CCN(CC(=O)Nc2ccc(Cl)cc2C(=O)c2ccccc2)CC1 returned U2OS ROS induce inactive and NOMO-1 viab inactive.
CCOC(=O)c1cc(C(C)(C)C)nc(OC(=O)N(C)C)c1C#N was read as U2OS ROS induce inactive and NOMO-1 viab 101.
C=C(C)c1cc2cc(C(C)=O)c(O)cc2o1 was read as U2OS ROS induce inactive and NOMO-1 viab inactive.
For Cc1cc(C(F)F)n2nc(C(=O)Nc3ccc4c(C(F)(F)F)cc(=O)oc4c3)nc2n1 the results were U2OS ROS induce inactive and NOMO-1 viab inactive.
COC[C@H]1OC(=O)c2coc3c2[C@@]1(C)C1=C(C3=O)[C@@H]2CCC(=O)[C@@]2(C)C[C@H]1OC(C)=O was read as U2OS ROS induce inactive and NOMO-1 viab 90.
For Oc1ccc2c3c1OC1[C@@H](O)CC[C@@]4(O)[C@@H](C2)N(CC2CCC2)CC[C@]314 (stereo not given in full) the results were U2OS ROS induce inactive and NOMO-1 viab inactive.
CCCCC/C=C\C/C=C\C/C=C\C/C=C\CCCC(N)=O was read as U2OS ROS induce inactive and NOMO-1 viab inactive.
Screening CC[C@H]1CN2CC[C@H]1C[C@@H]2[C@@H](O)c1ccnc2ccc(OC)cc12 returned U2OS ROS induce inactive and NOMO-1 viab inactive.
CC[C@@H](CO)NC(=O)[C@@H]1C=C2c3cccc4c3c(cn4C)C[C@H]2N(C)C1 was read as U2OS ROS induce inactive and NOMO-1 viab inactive.
c1cncc(C2N=C(c3cnccn3)NN2)c1 (stereo not given) was read as U2OS ROS induce inactive and NOMO-1 viab inactive.
